In PubChem BioAssay AID1159580 (chemical genetic matrix, 2015):
Several values for one entry are separate records, joined by “and”; a condition that tells them apart may be missing. Equal values may be shown once. Hit rate of the full screen: of about 5,500 compounds, about 2,000 (36%) were called active. Inconclusive results (about 18%) are left out. Cut-off read from the data, not from the text of the source: active = normalized growth mostly below about 0.91 (no sharp cut-off); inconclusive = no clear call, values can overlap the other calls; inactive = mostly above about 0.92. The list shows a part of the results.

Experiment: chemical genetic growth profiling, strain panel (AID 1159580);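 note: tested at 20 µM; growth read once vehicle control cultures reached saturation at 30 °C; 1 = growth at the plate median or of vehicle wells; lower values mean less growth of the strain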
Conditions: growth OD

Measured: normalized growth

Cc1cccc(C)c1NC1=NCCCS1
inactive: S. cerevisiae deletion strains, locus YJR075W, strain HOC1, stronger effect = lower value 1.03 | S. cerevisiae deletion strains, locus YKL009W, strain mrt4, stronger effect = lower value 0.968 | S. cerevisiae deletion strains, locus YKL068W, stronger effect = lower value 0.977 | S. cerevisiae deletion strains, locus YKL085W, strain MDH1 (second series), stronger effect = lower value 0.976 | S. cerevisiae deletion strains, locus YKL085W, strain MDH1, stronger effect = lower value 0.976 | S. cerevisiae deletion strains, locus YKL160W, strain elf1, stronger effect = lower value 1 | S. cerevisiae deletion strains, locus YKL190W, strain CNB1, stronger effect = lower value 1.01 | S. cerevisiae deletion strains, locus YKR001C, strain vps1, stronger effect = lower value 1 | S. cerevisiae deletion strains, locus YKR026C, strain gcn3, stronger effect = lower value 1 | S. cerevisiae deletion strains, locus YKR091W, strain srl3, stronger effect = lower value 1.01 | S. cerevisiae deletion strains, locus YLL001W, strain dnm1, stronger effect = lower value 0.959 | S. cerevisiae deletion strains, locus YLL026W, stronger effect = lower value 1 | S. cerevisiae deletion strains, locus YLL041C, strain sdh2, stronger effect = lower value 1.02 | S. cerevisiae deletion strains, locus YLR027C, strain aat2, stronger effect = lower value 1.01 | S. cerevisiae deletion strains, locus YLR039C, strain RIC1, stronger effect = lower value 0.997 | S. cerevisiae deletion strains, locus YLR058C, strain SHM2, stronger effect = lower value 0.996 | S. cerevisiae deletion strains, locus YLR102C, strain apc9, stronger effect = lower value 0.989 | S. cerevisiae deletion strains, locus YLR113W, strain HOG1, stronger effect = lower value 1.04 | S. cerevisiae deletion strains, locus YLR221C, strain rsa3, stronger effect = lower value 0.994 | S. cerevisiae deletion strains, locus YLR258W, strain gsy2, stronger effect = lower value 0.995 | S. cerevisiae deletion strains, locus YLR262C, strain YPT6 (second series), stronger effect = lower value 1.03 | S. cerevisiae deletion strains, locus YLR262C, strain YPT6, stronger effect = lower value 0.985 | S. cerevisiae deletion strains, locus YLR268W, strain sec22, stronger effect = lower value 0.978 | S. cerevisiae deletion strains, locus YLR320W, strain mms22, stronger effect = lower value 0.994 | S. cerevisiae deletion strains, locus YLR330W, strain CHS5, stronger effect = lower value 0.991 | S. cerevisiae deletion strains, locus YLR342W, strain FKS1 (second series), stronger effect = lower value 0.981 | S. cerevisiae deletion strains, locus YLR342W, strain FKS1, stronger effect = lower value 0.998 | S. cerevisiae deletion strains, locus YLR357W, strain rsc2, stronger effect = lower value 0.999 | S. cerevisiae deletion strains, locus YLR370C, strain arc18, stronger effect = lower value 1.03 | S. cerevisiae deletion strains, locus YLR371W, strain rom2, stronger effect = lower value 0.986 | S. cerevisiae deletion strains, locus YLR384C, strain iki3, stronger effect = lower value 0.993 | S. cerevisiae deletion strains, locus YLR418C, strain cdc73, stronger effect = lower value 0.986 | S. cerevisiae deletion strains, locus YML016C, strain PPZ1, stronger effect = lower value 0.998 | S. cerevisiae deletion strains, locus YML032C, strain rad52, stronger effect = lower value 0.998 | S. cerevisiae deletion strains, locus YML120C, strain ndi1, stronger effect = lower value 1.01 | S. cerevisiae deletion strains, locus YML124C, strain tub3, stronger effect = lower value 0.996 | S. cerevisiae deletion strains, locus YMR058W, strain fet3, stronger effect = lower value 1.02 | S. cerevisiae deletion strains, locus YMR078C, strain ctf18, stronger effect = lower value 0.98 | S. cerevisiae deletion strains, locus YMR125W, strain sto1, stronger effect = lower value 0.986 | S. cerevisiae deletion strains, locus YMR129W, stronger effect = lower value 1 | S. cerevisiae deletion strains, locus YMR205C, strain PFK2, stronger effect = lower value 1.01 | S. cerevisiae deletion strains, locus YMR223W, strain ubp8, stronger effect = lower value 0.969 | S. cerevisiae deletion strains, locus YMR231W, strain pep5, stronger effect = lower value 1 | S. cerevisiae deletion strains, locus YMR307W, strain GAS1, stronger effect = lower value 0.988 and 1 | S. cerevisiae deletion strains, locus YNL067W, strain RPL9B, stronger effect = lower value 1.04 | S. cerevisiae deletion strains, locus YNL071W, strain lat1, stronger effect = lower value 1.01 | S. cerevisiae deletion strains, locus YNL128W, strain TEP1, stronger effect = lower value 0.991 | S. cerevisiae deletion strains, locus YNL153C, strain GIM3, stronger effect = lower value 1.06 and 0.996 | S. cerevisiae deletion strains, locus YNL175C, strain NOP13, stronger effect = lower value 0.988 | S. cerevisiae deletion strains, locus YNL183C, strain NPR1, stronger effect = lower value 0.96 | S. cerevisiae deletion strains, locus YNL197C, strain WHI3, stronger effect = lower value 1.01 | S. cerevisiae deletion strains, locus YNL209W, strain ssb2, stronger effect = lower value 1.01 | S. cerevisiae deletion strains, locus YNL224C, strain SQS1, stronger effect = lower value 1 | S. cerevisiae deletion strains, locus YNL233W, strain BNI4, stronger effect = lower value 1.04 | S. cerevisiae deletion strains, locus YNL248C, strain rpa49, stronger effect = lower value 0.997 | S. cerevisiae deletion strains, locus YNL250W, strain rad50, stronger effect = lower value 0.926 | S. cerevisiae deletion strains, locus YNL271C, strain bni1, stronger effect = lower value 0.985 | S. cerevisiae deletion strains, locus YNL298W, strain CLA4, stronger effect = lower value 0.98 | S. cerevisiae deletion strains, locus YNL307C, strain MCK1, stronger effect = lower value 0.983 | S. cerevisiae deletion strains, locus YNL322C, strain KRE1 (second series), stronger effect = lower value 1.01 | S. cerevisiae deletion strains, locus YNL322C, strain KRE1, stronger effect = lower value 1.01 | S. cerevisiae deletion strains, locus YNR049C, strain mso1, stronger effect = lower value 0.999 | S. cerevisiae deletion strains, locus YNR052C, strain pop2, stronger effect = lower value 0.974 | S. cerevisiae deletion strains, locus YOL006C, strain TOP1, stronger effect = lower value 1.08 | S. cerevisiae deletion strains, locus YOL012C, strain htz1 1.34 | S. cerevisiae deletion strains, locus YOL147C, strain pex11, stronger effect = lower value 0.984 | S. cerevisiae deletion strains, locus YOR001W, strain rrp6, stronger effect = lower value 1.02 | S. cerevisiae deletion strains, locus YOR061W, strain CKA2, stronger effect = lower value 1 | S. cerevisiae deletion strains, locus YOR069W, strain VPS5, stronger effect = lower value 0.99 | S. cerevisiae deletion strains, locus YOR070C, strain gyp1, stronger effect = lower value 1.01 | S. cerevisiae deletion strains, locus YOR080W, strain dia2, stronger effect = lower value 0.999 | S. cerevisiae deletion strains, locus YOR083W, strain WHI5 (second series), stronger effect = lower value 0.998 | S. cerevisiae deletion strains, locus YOR083W, strain WHI5, stronger effect = lower value 1 | S. cerevisiae deletion strains, locus YOR106W, strain vam3, stronger effect = lower value 1.04 | S. cerevisiae deletion strains, locus YOR136W, strain idh2, stronger effect = lower value 0.995 | S. cerevisiae deletion strains, locus YOR144C, strain elg1, stronger effect = lower value 0.994 | S. cerevisiae deletion strains, locus YOR184W, strain ser1, stronger effect = lower value 0.976 | S. cerevisiae deletion strains, locus YOR231W, strain MKK1, stronger effect = lower value 1.02 | S. cerevisiae deletion strains, locus YOR265W, strain rbl2, stronger effect = lower value 1.01 | S. cerevisiae deletion strains, locus YOR270C, strain vph1, stronger effect = lower value 1.03 | S. cerevisiae deletion strains, locus YOR290C, strain snf2, stronger effect = lower value 1.01 | S. cerevisiae deletion strains, locus YOR316C, strain cot1, stronger effect = lower value 0.99 | S. cerevisiae deletion strains, locus YPL051W, strain arl3, stronger effect = lower value 0.999 | S. cerevisiae deletion strains, locus YPL055C, strain LGE1, stronger effect = lower value 1.1 | S. cerevisiae deletion strains, locus YPL078C, strain atp4, stronger effect = lower value 1.02 | S. cerevisiae deletion strains, locus YPL106C, strain sse1, stronger effect = lower value 1.01 | S. cerevisiae deletion strains, locus YPL240C, strain hsp82, stronger effect = lower value 0.999 | S. cerevisiae deletion strains, locus YPL241C, strain CIN2, stronger effect = lower value 1.01 | S. cerevisiae deletion strains, locus YPL256C, strain CLN2, stronger effect = lower value 1.04 | S. cerevisiae deletion strains, locus YPR119W, strain clb2, stronger effect = lower value 0.985 | S. cerevisiae deletion strains, locus YPR141C, strain kar3, stronger effect = lower value 0.982 | S. cerevisiae deletion strains, locus YPR163C, strain tif3, stronger effect = lower value 0.979 | S. cerevisiae deletion strains, locus YPR167C, strain met16, stronger effect = lower value 0.992 | S. cerevisiae deletion strains, strain wtn01, stronger effect = lower value 0.973 | S. cerevisiae strains, strain wild type, stronger effect = lower value 1
